Here are results for two compounds from the supplement of paper PMC11628255, “Interference of metal ions on the bioluminescent signal of firefly, Renilla, and NanoLuc luciferases in high-throughput screening assays” (Frontiers in Chemistry, 2024).

The subject of this assay is firefly luciferase (FLuc). Put plainly: residual bioluminescent signal relative to negative control without GSH; higher = less interference (more residual luciferase signal). As to conditions: screening conditions buffer. How it is done:
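Selected metal salts at 3-4 concentrations tested on purified FLuc, NLuc or RLuc in screening buffer with 0, 0.2 or 2 mM glutathione added; 10 min enzyme pre-incubation at RT, luminescence 10 min after substrate. Signal normalised to negative control without GSH (% N_VALUE); triplicate wells.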

Setting [1] is: metal salt concentration 1 mM, glutathione 0 mM.
[2] abbreviates: metal salt concentration 1 mM, glutathione 0.2 mM.
[3] abbreviates: metal salt concentration 1 mM, glutathione 2 mM.

Each structure is given as a SMILES string. ± gives the standard deviation of the averaged measurements.

As to `[Cl][Fe]([Cl])[Cl]` [iron(III) chloride], the residual bioluminescent signal runs as follows: (metal salt concentration 0.0001 mM, glutathione 0 mM) 89.7 ± 5%; (metal salt concentration 0.0001 mM, glutathione 0.2 mM) 66.3 ± 5.5%; (metal salt concentration 0.0001 mM, glutathione 2 mM) 0.338 ± 0.22%; (metal salt concentration 0.0047 mM, glutathione 0 mM) 51.2 ± 3.8%; (metal salt concentration 0.0047 mM, glutathione 0.2 mM) 36.4 ± 2.5%; (metal salt concentration 0.0047 mM, glutathione 2 mM) 0.483 ± 0.17%. Also, the residual bioluminescent signal runs as follows: (metal salt concentration 0.02 mM, glutathione 0 mM) 1.11 ± 0.084%; (metal salt concentration 0.02 mM, glutathione 0.2 mM) 0.87 ± 0.14%; (metal salt concentration 0.02 mM, glutathione 2 mM) 0.725 ± 0.43%; under setting [1], 1.06 ± 0.36%; under setting [2], 0.628 ± 0.47%; under setting [3], 0.29 ± 0.14%.

For the compound `[Cl][Fe][Cl]` [iron(II) chloride], the residual bioluminescent signal (metal salt concentration 0.2 mM, glutathione 0 mM) was 98.6 ± 7.2%; the residual bioluminescent signal (metal salt concentration 0.2 mM, glutathione 0.2 mM) was 85.2 ± 7.9%; the residual bioluminescent signal (metal salt concentration 0.2 mM, glutathione 2 mM) is 0.483 ± 0.3%; the residual bioluminescent signal (metal salt concentration 0.26 mM, glutathione 0 mM) is 2.17 ± 0.52%; the residual bioluminescent signal (metal salt concentration 0.26 mM, glutathione 0.2 mM) worked out at 0.87 ± 0.25%; the residual bioluminescent signal (metal salt concentration 0.26 mM, glutathione 2 mM) stood at 0.387 ± 0.3%. Besides, the residual bioluminescent signal is, setting by setting: under setting [1], 0.58 ± 0.29%; under setting [2], 0.556 ± 0.31%; under setting [3], 0.531 ± 0.22%.
